From PubChem BioAssay (NCATS) come the findings set out here.

“And” between values parts separate entries of the source, which are not always exact repeats. Identical values can stand only once. Inconclusive results are not listed. A number with no mark means an inactive call. The source made the active and inactive calls. Calls follow the shape of the dose curve; as a rule, active = well fitted activation curve with a large enough effect; inconclusive = small, poorly fitted or top-dose-only effect; inactive = no such curve, though single readings can be large or run the other way.
Potency is read from the fitted curve at half-maximal effect.

Cellular tumor antigen p53 (Homo sapiens), sequence (P04637 whole entry, looked up): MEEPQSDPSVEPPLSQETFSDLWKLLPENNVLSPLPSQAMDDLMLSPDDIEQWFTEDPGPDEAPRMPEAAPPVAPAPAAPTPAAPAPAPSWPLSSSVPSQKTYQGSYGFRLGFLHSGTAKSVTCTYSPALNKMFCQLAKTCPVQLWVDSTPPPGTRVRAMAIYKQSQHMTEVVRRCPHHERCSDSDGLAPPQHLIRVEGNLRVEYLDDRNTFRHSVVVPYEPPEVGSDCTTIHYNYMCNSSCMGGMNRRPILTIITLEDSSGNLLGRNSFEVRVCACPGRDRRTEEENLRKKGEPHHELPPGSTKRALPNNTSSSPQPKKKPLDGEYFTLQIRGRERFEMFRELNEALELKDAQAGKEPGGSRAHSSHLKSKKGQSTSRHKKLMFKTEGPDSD

The assay concerns the target Cellular tumor antigen p53 (Homo sapiens) (UniProt P04637). Briefly: Primary qHTS for small molecule compounds that upregulate eGFP-tagged delta133p53alpha (in N-terminal) cells. (AID 2060322). Also: nearly all actives have a fitted effect of over 75% in size.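 As to activation: series mostly up to about 56 µM; 0% = DMSO vehicle and 100% = reference activator.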 As to conditions: NCI-H358 eGFP-delta133p53alpha fluorescence, 24 h; activation: active compounds read high. The method in brief: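 NCI-H358 cells pre-induced 24 h with 10 ng/ml doxycycline to express N-terminal eGFP-delta133p53alpha, then dosed 24 h at 37C without doxycycline; fixed, Hoechst-stained, GFP intensity by laser scanning cytometry, normalized to DMSO (0%) and 57.5 uM 5-azacytidine (100%).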
Take `O=C(O)[C@H](O)[C@@H](O)[C@H](O[C@@H]1O[C@H](CO)[C@H](O)[C@H](O)[C@H]1O)[C@H](O)CO`: the activation is -12.6%.

With `CC(=O)SC[C@@H](C)C(=O)N1CCC[C@H]1C(=O)N[C@@H](Cc1ccccc1)C(=O)O`, the activation was -26.8%. Same read-out and setting: to `CN(C)CC/C=C1/c2ccccc2COc2ccc(CC(=O)O)cc21` belongs -13%; to `CC1CNc2c(cccc2S(=O)(=O)N[C@@H](CCCN=C(N)N)C(=O)N2CC[C@@H](C)C[C@@H]2C(=O)O)C1` (stereo not given in full), 8.55%; to `CC1(CN2CCC(n3c(=O)[nH]c4ccccc43)CC2)OCc2ccccc2-n2cccc21` (stereo not given), -25.4% and -3.95%. Still for that read-out and setting: to `COc1cccc2c1CCCC2CCCN1CCN(C2CCCCC2)CC1` (stereo not given) belongs 0.872%. Take `Cc1ccc(C(=O)Nc2ccc(CN3CCN(C)CC3)c(C(F)(F)F)c2)cc1C#Cc1cnc2cccnn12`: the Potency was 7.69 µM (active) and 10.7 µM (active). As for `CCCCCCNC(=O)n1cc(F)c(=O)[nH]c1=O`, the activation was -29.9% and -7.59%. Same read-out and setting: to `O=C(O)[C@H](Cc1c[nH]c2ccccc12)N1C(=O)c2ccccc2C1=O` belongs -29%. The same measure, in the same setting: to `O=C(/C=C\n1cnc(-c2cc(C(F)(F)F)cc(C(F)(F)F)c2)n1)NNc1cnccn1` belongs 24.8%; to `Nc1nc(-c2nn(Cc3ccccc3F)c3ncccc23)nc(N)c1N1CCOCC1`, 6.49%.

With `COc1ccc(-n2c(C)c([N+](=O)[O-])c3ccc(O)cc32)cc1`, the activation is -5.31%.

For the compound `Cc1ccc(S(=O)(=O)Nc2nc3ccccc3nc2Nc2ccc3nsnc3c2)cc1`, the activation was 6.55%.

As for `CC(C)C[C@H](NC(=O)[C@H](CCc1ccccc1)NC(=O)CN1CCOCC1)C(=O)N[C@@H](Cc1ccccc1)C(=O)N[C@@H](CC(C)C)C(=O)[C@@]1(C)CO1`, the Potency was 110 nM (active) and 273 nM (active). Take `Oc1ccc(C2CCN(c3ccnc4ccccc34)CC2)cc1O`: the activation is 25.9%. Turning to `CC(=O)[C@H]1CC[C@H]2[C@@H]3CC=C4C[C@@H](O)CC[C@]4(C)[C@H]3CC[C@]12C`, the activation was -3.95% and -16.2%. Still for that read-out and setting: to `Cc1ccsc1C(=CCCN1CCC[C@@H](C(=O)O)C1)c1sccc1C` belongs -19.8%; to `Oc1cc2c(cc1O)C1c3ccc(O)c(O)c3OCC1(O)C2` (stereo not given), -7.38%; to `CN(CC(=O)N(Cc1ccc(C2CCCCC2)cc1)c1ccc(C(=O)O)c(O)c1)S(=O)(=O)c1c(F)c(F)c(F)c(F)c1F`, 37.6%. On the same count and under the same terms, to `Cc1nc2cnc3ccc(C#Cc4cccnc4)cc3c2n1-c1ccc(C(C)(C)C#N)cc1` belongs 35.7%; to `C[C@]12CCC(=O)C=C1[C@@H]1C[C@@H]1[C@H]1[C@@H]3[C@@H]4C[C@@H]4[C@@]4(CCC(=O)O4)[C@@]3(C)CC[C@@H]12`, -15.3%.

Regarding `CCOC(=O)[C@@H](N)CCC(=O)N[C@@H](CSCc1ccccc1)C(=O)N[C@@H](C(=O)OCC)c1ccccc1`, the activation is -1.42%. Still for that read-out and setting: to `O=c1ccn([C@@H]2O[C@H](CO)[C@H](O)[C@@H]2F)c(=O)[nH]1` belongs -22.6%; to `N#Cc1cc(NC(=O)Nc2nnc(-c3ccncc3)s2)ccc1-c1cn[nH]c1`, -26.3%. The same measure, in the same setting: to `NS(=O)(=O)c1ccc(NC2=CC(=O)c3ccccc3C2=O)cc1` belongs 4.73%.

Turning to `CC(C)C[C@H](NC(=O)CNC(=O)c1cc(Cl)ccc1Cl)B1OC(=O)CC(CC(=O)O)(C(=O)O)O1` (stereo not given in full), the Potency is 9.68 µM (active). Regarding `COc1cc(S(C)(=O)=O)ccc1Nc1nc2ccc(-c3ccc(NC(=O)[C@H](C)c4ccc(F)cc4)cc3)cn2n1`, the activation was -11.7%.

As to `O=C(O)CCC1CCC(c2cc(F)ccc2F)(S(=O)(=O)c2ccc(Cl)cc2)CC1` (stereo not given), the activation is 33.4%. The same measure, in the same setting: to `CC(C)C(C)C=CC(C)C1CCC2C3=CC=C4CC(O)CCC4(C)C3CCC21C` (stereo not given) belongs 11%. Same read-out and setting: to `O=C(O)c1cn(-c2ccc(F)cc2)c2cc(N3CCNCC3)c(F)cc2c1=O` belongs -9.7%. Still for that read-out and setting: to `CCc1cc(-c2n[nH]c(C)c2-c2ccc3c(c2)OCCO3)c(O)cc1O` belongs 2.7%; to `CC[C@@H]1C(=O)N(C)c2cnc(Nc3ccc(C(=O)NC4CCN(C)CC4)cc3OC)nc2N1C1CCCC1`, 7.53%; to `Nc1nc2[nH]cc(CCc3ccc(C(=O)N[C@@H](CCC(=O)O)C(=O)O)cc3)c2c(=O)[nH]1`, -41.3%. On to `c1coc(CNc2ncnc3nc[nH]c23)c1`, for which the activation was -14.3%.

For the compound `Cc1cccc(-c2nn(C(=S)Nc3ccccc3)cc2-c2ccnc3ccccc23)n1`, the activation is 44.1%. Same read-out and setting: to `Nc1nc(=O)n([C@H]2C[C@H](O)[C@@H](CO)O2)cc1F` belongs -4.59%; to `O=C1CN2Cc3c(ccc(Cl)c3Cl)N=C2N1`, -11.4%. Still for that read-out and setting: to `C=C(C)[C@@H]1CC[C@]2(C)CC[C@]3(C)[C@H](CC[C@@H]4[C@@]5(C)CC[C@H](O)C(C)(C)[C@H]5CC[C@]43C)[C@@H]12` belongs -1.45%; to `COc1c(C)cnc(Cn2cnc3c(Cl)nc(N)nc32)c1C`, -17.3%; to `Cc1c(C)c2c(c(C)c1O)CCC(C)(COc1ccc(CC3SC(=O)NC3=O)cc1)O2` (stereo not given), -7.34%.
